Screens (PubChem)
Only some compounds are listed: those with a hit (about 0.45% of all), similar ones and a draw of the others.
FMDV Renilla = antivirals against foot and mouth disease virus replicon | AID 1745857 | 120,000 tested, 0.32% active | FMDV replicon cells, Renilla luciferase signal | Potency, µM (top dose mostly 57.5 µM), without a hit: top-dose activity change, negative = inhibition, most hits filed as inhibitors; further: nearly all actives have a fitted effect of over 55% in size
FMDV antiviral = shows antiviral activity against foot and mouth disease virus. 120,000 tested, 0.23% active. AID 1745856. FMDV antiviral cell assay, firefly luciferase signal. Potency, µM (doses to about 57.5 µM), without a hit: at the top dose activity change, negative = inhibition, hits mostly inhibitors; further: nearly all actives have a fitted effect of over 60% in size
* marks the source's active call; other numbers are inactive results; ? = inconclusive; ! = a repeat was not active; [ ] = another dose, or the depositor's remark. The call rests on the fitted dose curve. On the % scale 0 is the no-effect control and ±100 the full control effect; potency means the concentration at half of the fitted maximal effect.

SMILES | FMDV Renilla | FMDV antiviral
CC(C)(C)c1ccc(NC(=O)c2ccc(CN3CCCC3=O)cc2)cc1 | 22.4µM* | ?
COc1ccccc1-c1csc(N2N=C(C)CC2c2cc(OC)c(OC)c(OC)c2)n1 (stereo not drawn) | 0.0% | 25.9%
COc1ccc(NC(=O)CCCS(=O)(=O)c2nc(-c3ccc(OC)c(OC)c3)cc(C(F)(F)F)n2)cc1OC | -7.4% | 28.2µM*
Cc1cc2oc(=O)cc(Cn3nc(C)c(C)c(C#N)c3=O)c2cc1C | 55.4% | 0.0%
Cc1ccc(-c2[nH]ncc2CNCc2cccnc2)cc1 | 10.8% | 16.7%
CC(c1nc2ccccc2s1)N(C)S(=O)(=O)c1ccccc1 (stereo not drawn) | -0.1%[1.06 µM] | 12.9%
CCN(c1ccc2sc(C(=O)NCCC(C)C)cc2c1)S(C)(=O)=O | 25.1µM* | ?
CCCCc1nc(NCc2ccncc2)c(C#N)c2c1CCCC2 | 0.0% | ?
COc1ccc(NC(=O)C(C)Oc2cccc(C)c2C)c2cccnc12 (stereo not drawn) | 3.98µM* | ?
CNc1nc2c(c(=O)n(C)c(=O)n2C)n1CC(O)COc1ccc(C)cc1 (stereo not drawn) | 11.2µM* | ?
CCOc1ccc2c(c1)cc(C(=O)Nc1cccc(C)c1)n2C | 0.0% | 15.2%
O=[N+]([O-])c1ccc(N/N=C/c2c[nH]c3ccccc23)c(S(=O)(=O)Nc2ccccc2Cl)c1 | 68.2% | -18.1%
CCc1ccc(-c2nc3cc(NC(=O)c4cccc(OC)c4)ccc3o2)cc1 | ? | 7.5%
Cn1c(=O)c2c(-c3ccccc3)n3c(c2n(C)c1=O)C(c1cccc(O)c1)OCC3 (stereo not drawn) | -6.1% | -4.3%
C=CCSC1=N/C(=C\c2ccc(OC)cc2)C(=O)S1 | 4.6% | -3.0%
CCC1CN(C(=O)N2CCC(C(=O)Nc3cc(C)ccc3C)CC2)c2ccccc2O1 (stereo not drawn) | 18.7% | -0.1%
N#Cc1nc(-c2ccco2)oc1N1CCN(C(=O)CNC(c2ccccc2)c2ccccc2)CC1 | 10µM* | ?
O=C(CCCn1c(=O)c2cccn2c2ccccc21)N1CCN(c2cccc(Cl)c2)CC1 | -20.2% | -26.8%
O=C(NCc1ccc(-c2nc3ccccc3s2)o1)c1ccc(F)cc1F | -25.3% | 10.5%
COc1ccc(-c2nsc(NC(=O)COc3ccccc3OC)n2)cc1 | -4.1% | 10.9%
COc1cc(CCNC(=O)c2cc(=O)c3ccccc3o2)ccc1OC(F)F | 2.1% | 0.1%
COc1ccc2c(c1)c(C(C)=O)c(C)n2Cc1ccccc1 | ? | 20µM*
Cc1ccc(OCC(O)Cn2c(NCC(=O)O)nc3c2c(=O)n(C)c(=O)n3C)cc1 (stereo not drawn) | -15.7% | -6.1%
CC(Nc1ccc([N+](=O)[O-])c2cnccc12)c1ccc(F)cc1 (stereo not drawn) | 25.1µM* | ?
Cc1cc(C(C#N)c2ccc(Cl)cc2)c(Cl)cc1NC(=O)CCc1ccccc1 (stereo not drawn) | 1.8% | 0.9%
SMILES | FMDV Renilla | FMDV antiviral
COc1ccccc1NC(=O)c1cc2c(=O)n3ccccc3nc2n1Cc1ccccc1 | -4.5% | 18.0%
CCC(Oc1ccc(F)cc1)C(=O)Nc1cc(-c2ccc(C)cc2)no1 (stereo not drawn) | -3.9% | -2.0%
CCOc1ccc(NC(=O)C(C)Oc2cc(C)cc(C)c2)c2cccnc12 (stereo not drawn) | -14.0% | -7.7%
COc1ccc2c(c1)c(C(C)=O)c(C)n2CCc1ccccc1 | 11.2µM* | ?
O=C(Nc1ccccc1Oc1ccccc1)c1cccc(CN2CCCC2=O)c1 | 17.2% | 17.2%
O=c1[nH]c(=O)n(CC2CCCO2)c2nccc(-c3cccc4ccccc34)c12 (stereo not drawn) | 3.1% | 4.2%
Cc1ccc(NC(=O)C2CCCN2S(=O)(=O)c2ccc3c(c2)CCCC(=O)N3)cc1C (stereo not drawn) | 28.2µM* | 35.5µM*
O=C(CN1CCc2ccccc2C1)N1N=C(c2ccco2)CC1c1ccco1 (stereo not drawn) | 32.3% | -4.5%
CCCCOC(=O)c1ccc(NC(=O)c2cc(=O)c3ccccc3o2)cc1 | -4.6% | -19.1%
CC(Oc1ccc(F)cc1)C(=O)Nc1nc(-c2ccc(F)cc2)ns1 (stereo not drawn) | 22.4µM* | 22.4µM*
Cc1ccc(Cl)cc1-n1ncc2c(NC3CCCCCC3)ncnc21 | 25.1µM*! | ?
CC(Sc1ccc2c(c1)OCCCO2)C(=O)c1c[nH]c2ccccc12 (stereo not drawn) | -4.4% | -2.6%
Cc1ccccc1OCCSCc1ccc(C(N)=O)cc1 | 1.0% | 0.0%
CCc1ccc2oc(C(=O)NCCc3ccc(OC)c(OC)c3)cc(=O)c2c1 | ? | 35.5µM*
CCOc1nc2ccccc2nc1N1CCC(C(N)=O)CC1 | 2.3% | 2.5%
CC(C)(C)c1ccc2c(c1)OCCOCCOCCOc1cc(C(C)(C)C)ccc1OCCOCCOCCO2 | 28.2µM* | ?
CN1CCN(c2ccc(C#N)cn2)CC1 | 15.2% | 0.1%
O=C(Nc1cc(C(F)(F)F)ccc1Cl)C1=C(c2ccccc2)S(=O)(=O)CCO1 | -30.8% | 3.9%
CCNc1nc2c(c(=O)n(C)c(=O)n2C)n1CC(O)COc1ccccc1 (stereo not drawn) | -11.4% | -1.3%
CCc1[nH]c(C(=O)OCC(=O)NC2CCCC2)c(C)c1C(=O)OC | -24.0% | -0.6%
COc1ccc(Nc2nc3ccccc3nc2NS(=O)(=O)c2cccc(Cl)c2)cc1 | 53.6% | 4.0%
Cc1nc2ccc(C(=O)NCc3ccccn3)cc2nc1C | -4.8% | 2.2%
CC(=O)c1cccc(NC(=O)Nc2cccc(Br)c2)c1 | 2.3% | 11.0%
COc1ccc(Nc2cc(C)nc(Nc3ccc(NC(=O)C4CCCCC4)cc3)n2)cc1 | 28.2µM* | ?
CC1CCCC/C1=N\NC(=S)Nc1ccccc1C(F)(F)F (stereo not drawn) | 51.5% | 62.5%
SMILES | FMDV Renilla | FMDV antiviral
Cc1cc(C(=O)CN2CCN(Cc3ccc4c(c3)CCO4)CC2)c(C)n1C1CCS(=O)(=O)C1 (stereo not drawn) | -3.8% | 0.6%
CC(=O)c1ccc(S(=O)(=O)N2CCn3cccc3C2c2ccc(F)c(F)c2)cc1 (stereo not drawn) | 23.4% | -9.5%
Cc1ccc(-n2c(/C=C\c3ccc(F)c(F)c3)nc3ccccc3c2=O)c(C)c1 | 3.55µM* | 7.94µM*
COc1ccc2oc(=O)cc(CN(C)Cc3ccc(C)cc3)c2c1 | 35.5µM* | ?
Clc1ccc(N/N=C/c2cccc3ccccc23)cc1Cl | 28.5% | 0.0%
COc1ccc(C(=O)Oc2c(C)cc(C(O)(C(F)(F)F)C(F)(F)F)cc2C)cc1 | 8.91µM* | 10µM*
O=C(Nc1ccc(F)c(Cl)c1)c1ccc(-c2ccccc2)cc1 | 10.5% | 118.2%
C=CCNc1nc2c(c(=O)n(C)c(=O)n2C)n1CC | -8.3% | -7.1%
Cc1ccc(-n2ncc3c(NC4CCCCCC4)ncnc32)cc1Cl | -0.9% | 106.9%
N#CC(/C(=N/S(=O)(=O)c1ccccc1)c1ccccc1)c1nc2ccccc2s1 (stereo not drawn) | 1.1% | 28.2µM*
COc1ccccc1N1CCN(C(=O)C2CCCN(S(=O)(=O)c3ccc4c(c3)CCCN4C(C)=O)C2)CC1 (stereo not drawn) | 25.1µM* | ?
O=C(O)CNS(=O)(=O)c1cc(C(F)(F)F)ccc1Cl | 0.1% | -5.0%
CCc1c(C)sc2c1CCN(Cc1ccccc1C#N)C2c1ccccc1 (stereo not drawn) | 16.4% | 18.4%
CC(=O)c1ccc(S(=O)(=O)N2CCn3cccc3C2c2ccccc2F)cc1 (stereo not drawn) | 31.6µM* | 13.1%
